From PubChem BioAssay AID652120 (NMMLSC, 2013)
Active and inactive are the calls of the source.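 How the source made its calls: active means viability below 50% at the top dose and a half-maximal effect concentration under 10 µM; inactive means the rest.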

Assay: viability of NIH 3T3 fibroblasts – cell-based, CellTiter-Glo, Powder Set01 subset01, cytotoxicity control for AML myeloid differentiation project, dose response (AID 652120)

**Q.** Which outcome does the source give for `O=C(CCNC(=O)c1ccc(Cl)cc1)NC1CCCc2ccccc21` (stereo not drawn) here?
**A.** inactive

**Q.** With `Cc1ccc(Nc2nc(=O)c3cccnc3s2)c(Br)c1` as the compound, how does the outcome read?
**A.** inactive

**Q.** With `O=C(O)c1cccnc1Nc1ccc(Cl)cc1` as the compound, how does the outcome read?
**A.** inactive
